Screening data as filed in PubChem.
In the library only some 5.8% were active in any assay of this set; here they are far more common.
12-LOX inh = inhibitors of human 12S-lipoxygenase ALOX12; Potency, µM (top dose mostly 108 µM), inactives show at the highest dose activity change, negative = inhibition, hits mostly inhibitors; P18054; hit rate 1.1% among 580,000; AID 1671190; purified 12hLO, xylenol orange hydroperoxide absorbance; further: on the % scale 0 is the no-effect control and ±100 the full control effect
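Purified human 12hLO (150 nM final) in 25 mM Hepes, 0.01% Triton X-100, pH 7.0 was preincubated 15 min at room temperature with compound. Then 40 uM arachidonic acid was added, 30 min. Hydroperoxide was read by Fe-XO absorbance ratio 573/405 nm.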
KB-3-1 cytotox = KB-3-1 parental cell cytotoxicity | KB-3-1 viability, CellTiter-Glo ATP luminescence, 72 h | Potency, µM (highest dose often 46.1 µM), hits mostly cytotoxic | hit rate 1.4% among 400,000; further: on the % scale 0 is the no-effect control and ±100 the full control effect; nearly all actives have a fitted effect of over 60% in size
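Using CellTiter-Glo luminescence, growth of non-resistant KB-3-1 adenocarcinoma cells is assessed 72 h after pin-tool compound addition at 37 °C. Normalized responses across the concentration series yield fitted curves.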
SW480 rerep = induces DNA re-replication in SW480 colon adenocarcinoma cells; SW480 DNA re-replication, Hoechst DNA content imaging, 48 h; AID 624297; hit rate 1.8% among 340,000; Potency, µM (doses to about 46.1 µM), for inactives: at the highest dose re-replication activation, hits mostly activators; further: % of control where 0% means no effect; nearly all actives have a fitted effect of over 55% in size
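SW480 cells exposed to compounds for 48 hr at 37 C, 5% CO2, then Hoechst-stained 40 min. Nuclear DNA content imaged by fluorescence scanning (405 nm excitation, 500-530 nm emission); re-replication scored as increased high-intensity nuclei.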
KB-V1 cytotox = kills drug-selected multidrug resistant KB-V1 cells; hit rate 3.4% among 400,000; KB-V1 MDR cells viability, CellTiter-Glo, 72 h; AID 1347076; Potency, µM (top dose mostly 46.1 µM), usual class: cytotoxic; further: on the % scale 0 is the no-effect control and ±100 the full control effect; nearly all actives have a fitted effect of over 60% in size
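Potencies derive from concentration-effect curves fitted to normalized luminescence (CellTiter-Glo) of KB-V1 cells treated for 72 h at 37 degrees C in phenol-red-free DMEM containing 10% FBS.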
PINK1 modulator = modulators of PINK1 expression; PINK1 immunofluorescence, high-content cytometry, 24 h; Potency, µM (highest dose often 76.6 µM), inactives show at the top dose activation (PINK1 increase), most hits filed as activators; hit rate 0.2% among 410,000; AID 624263; active means well fitted activation curve with a large enough effect; inconclusive means small, poorly fitted or top-dose-only effect; cell line not stated here; further: % of control where 0% means no effect; nearly all actives have a fitted effect of over 65% in size
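Cells are seeded, rested 12 hours, then given compound at five concentrations or DMSO for 24 hours. After fixation, blocking and antibody staining, PINK1 amount and mitochondrial localization are scored; CCCP serves as control.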
MCF10A rereplic = DNA re-replication induction in MCF 10a cells. MCF 10A DNA re-replication, Hoechst nuclear intensity, 48 h. Potency, µM (series often up to 46.1 µM), inactives show at the top dose activity, positive = re-replication, actives largely listed as activators. hit rate 2.9% among 350,000. AID 624296; further: % of control where 0% means no effect; nearly all actives have a fitted effect of over 50% in size
* = called active by the depositor; i = inactive; ? = inconclusive; · = not tested or not shown; ! = not active in a repeat; [ ] = another dose, or the depositor's remark. Unless noted, the call rests on the fitted dose curve; in most records, active means well fitted curve in the direction sought with a large enough effect; inconclusive means small, poorly fitted or top-dose-only effect, or another doubt; inactive means no such curve, though single readings can be large; an effect the other way counts as inactive or inconclusive. Potency means the concentration at half of the fitted maximal effect.

SMILES	12-LOX inh	KB-3-1 cytotox	SW480 rerep	KB-V1 cytotox	PINK1 modulator	MCF10A rereplic
Cc1ccc(NC(=O)COC(=O)CCC2CCCC2)c(Br)c1	2%	i	4%	i	1%	-3%
Clc1nssc1=Nc1nncs1	4.5µM*	i	2%	i	13%	?
Nn1cnnc1N/N=C/c1cc(Br)cc(Br)c1O	31%	?	?	2.3µM*	1%	?
O=C1CCN(Cc2ccc(O)cc2)CCN1[C@H](CO)Cc1ccccc1	11%	i	-3%	i	0%	19%
Cc1cc2c(cc1C)N(C(=O)CCl)CCN2C(=O)CCl	8.9µM*	15µM*	3.7µM*	7.3µM*	1%	4.6µM*
O/N=C/c1ccc2ccccc2n1	10%	i	-22%	i	2%	0%
NC(=O)C1(N2CCCCC2)CCN(c2nc(-c3ccc(Br)cc3)cs2)CC1	13%	i	-3%	23µM*	20%[38.3 µM]	?
CCCCC(=O)Nc1ccc2nc(N3CCN(CC)CC3)cc(C)c2c1	-58%	·	·	·	·	·
CCN1CCCC1CNC(=O)CC(C)(C)C (centres undefined)	1%	·	·	·	·	·
COc1ccccc1CN(C)C(=O)Cn1c(=O)n(C)c2ccccc21	-27%	·	·	·	·	·
Cc1c(C(=O)N2CCc3ccccc3C2)oc2ccc(F)cc12	-3%	·	·	·	·	·
CCOc1ccc(CCNC(=O)Cn2c(=O)oc3ccccc32)cc1OCC	14%	i	-3%	18µM*	7%[38.3 µM]	-4%
Cc1ccc(NC(=O)CC2(C(=O)O)CCCCC2)c(C)c1	-73%	·	·	·	·	·
COc1ccc(/C=C/C(=O)OCC(=O)N2CCCC2)c(OC)c1	-5%	i	-3%	12µM*	-2%	2%
Cc1ccc(Cn2nc(C)c(NC(=O)CCCn3nc(C)c([N+](=O)[O-])c3C)c2C)cc1	-4%	i	-67%	9.2µM*	-2%	-3%
O=C(Nc1ccccc1)c1ccc(=O)[nH]n1	4%	i	-14%	i	-2%	-1%
COc1cccc(S(=O)(=O)Nc2cccc(C(=O)N3CCCC3)c2)c1	17%	i	-6%	i	0%	-18%
O=C(NCCC1=CCCCC1)c1ccc(Cn2ccn3nc4c(c3c2=O)CCCC4)cc1	18%	·	·	·	·	·
COc1ccc2nc(N(CCN(C)C)C(=O)/C=C/c3cccs3)sc2c1	?	?	3%	i	9%	26%
O=C1[C@@H]2Cc3c([nH]c4ccccc34)[C@@H](c3ccccc3)N2C(=O)[C@@H]2Cc3c([nH]c4ccccc34)[C@@H](c3ccccc3)N12	·	·	23µM*	·	·	?
CCOC(=O)C1CCN(CC(=O)N2CCCc3c2c(=O)oc2ccc(OCc4ccccc4)cc32)CC1	-19%	i	·	i	2%	·
COc1ccc(Cl)cc1NC(=O)[C@H]1C[C@H](CCC(N)=O)N[C@]12C(=O)Nc1c(C)cc(Cl)cc12	-19%	·	·	·	·	·
O=[N+]([O-])c1ccc(NN=Cc2cccc([N+](=O)[O-])c2)cc1	?	i	25%	i	1%	23µM*
Nc1ccc(-c2cn[nH]c2)cc1	-5%	·	·	·	·	·
Cc1ccc(Cn2c(C(=O)NCCCN3CCOCC3)cc3sccc32)cc1	·	i	-7%	4.6µM*	-4%[38.3 µM]	-1%
O=C(c1ccccc1)N1CCN(Cc2ccccc2)CC1	?	i	17%	i	·	13µM*
c1ccc(-c2ccn[nH]2)cc1	36%	·	·	·	·	·
COC(=O)c1c(C)oc2ccc(NS(=O)(=O)c3cc(OC)ccc3OC)cc12	0%	26µM*	15%	10µM*	1%	?
CCC(=O)c1ccc(/C=C/c2nc3ccccc3n2C)o1	-26%	i	18µM*	i	1%	8.2µM*
Cc1ccc(N(C(=O)c2cccs2)C2C=CS(=O)(=O)C2)cc1C (centres undefined)	-1%	·	·	·	·	·
